Records with an inconclusive call do not appear. Calls of active or inactive are those of the source. Calls come from the whole dose curve; as a rule, active = well fitted curve in the direction sought with a large enough effect; inconclusive = small, poorly fitted or top-dose-only effect, or another doubt; inactive = no such curve, though single readings can be large; an effect the other way counts as inactive or inconclusive.
Tests used:
[1] = MultiTox-Fluor Cytotoxicity Assay - LYMP1-002 - Dead Cells (AID 960); note: nearly all actives have a fitted effect of over 60% in size
In short: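 Dead-cell fluorescence (Ex/Em 485/520) after 16 h compound exposure at 37 C of LYMP1-002 lymphoblastoid cells in complete medium; AC50 by Hill equation, with data scaled between DMSO and 15 uM tetraoctylammonium bromide.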

[2] = MultiTox-Fluor Cytotoxicity Assay - LYMP1-003 - Dead Cells (AID 961); note: nearly all actives have a fitted effect of over 70% in size
In short: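 Acute toxicity is scored as increased dead-cell protease activity in human lymphoblastoid LYMP1-003 cells after 16 h compound exposure in complete culture medium. Activity is normalized to DMSO basal and 15 uM tetraoctylammonium bromide as full response.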

[3] = MultiTox-Fluor Cytotoxicity Assay - LYMP1-003 - Live Cells (AID 962);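 note: cells exposed to compound for 16 hours at 37 °C; cytotoxic hits lower the live-cell protease signal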
In short: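 Live-cell protease activity (GF-AFC substrate, 405/510 nm, 60 min at room temperature) after 16 h, 37 C compound exposure of human lymphoblastoid LYMP1-003 cells; concentration-response fitted to the Hill equation for AC50.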

[4] = Cell Viability - LYMP1-003 - Assay at 24 hr (AID 963)
In short: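 Concentration-response qHTS: ATP loss measured by CellTiter-Glo luminescence after 24 h compound exposure at 37 C. Cells were LYMP1-003 human lymphoblastoid, 2500 per well. AC50 derived via standard Hill equation modeling.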

[5] = Cell Viability - LYMP1-003 - Assay at 40 hr (AID 964); note: series mostly up to about 92 µM; nearly all actives have a fitted effect of over 60% in size
In short: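 Viability is taken as cellular ATP, read by CellTiter-Glo luminescence after 40 h of compound exposure at 37 C. Cells: human lymphoblastoid line LYMP1-003 at 2500/well; AC50 values derived by Hill-equation fitting of concentration-response data.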

[6] = Cell Viability - LYMP2-003 (AID 965);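 note: cells exposed to compounds for 24 h before reading; nearly all actives have a fitted effect of over 50% in size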
In short: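 Human lymphoblastoid LYMP2-003 cells, 2500/well, exposed to compounds for 24 h at 37 C in complete medium. Viability read as intracellular ATP by CellTiter-Glo luminescence; AC50 from Hill-equation fits of qHTS concentration-response data.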

[7] = Cell Viability - LYMP2-004 (AID 966); note: nearly all actives have a fitted effect of over 65% in size
In short: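 AC50 values come from Hill modelling of concentration-dependent loss of intracellular ATP, measured by CellTiter-Glo luminescence. Human LYMP2-004 lymphoblastoid cells (2500/well) were exposed to compound for 24 h at 37 C.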

[8] = Cell Viability - LYMP2-005 (AID 967); note: series mostly up to about 92 µM
In short: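 Human lymphoblastoid LYMP2-005 cells, 2,500 per well in complete medium, rested 5 h at 37C then compound-treated 24 h at 37C. Intracellular ATP read by CellTiter-Glo luminescence after 30 min at room temperature; AC50 from Hill-equation fits of concentration-response data.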

[9] = Cell Viability - LYMP2-009 (AID 968); note: series mostly up to about 92 µM; nearly all actives have a fitted effect of over 55% in size
[10] = Cell Viability - LYMP2-011 (AID 969); note: nearly all actives have a fitted effect of over 60% in size
In short: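 Cytotoxicity qHTS with ATP content as read-out: lymphoblastoid cells (2500/well) exposed to compound for 24 h at 37 C, then luciferase luminescence measured. Concentration-response data fitted with the standard Hill equation to give AC50.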

[11] = Cell Viability - LYMP2-013 (AID 970); note: series mostly up to about 92 µM; nearly all actives have a fitted effect of over 55% in size
In short: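 qHTS cytotoxicity: ATP-dependent luminescence (CellTiter-Glo, 30 min room temperature) read after 24 h compound exposure at 37 C of 2500 LYMP2-013 lymphoblastoid cells per well. Concentration-response fitted with Hill equation to give AC50.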

[12] = Cell Viability - LYMP2-015 (AID 971); note: nearly all actives have a fitted effect of over 55% in size
In short: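 Cytotoxicity readout: decrease in intracellular ATP (CellTiter-Glo luminescence) in 2500 LYMP2-015 lymphoblastoid cells/well after 24 h compound exposure at 37 C. Concentration-response data fitted with the standard Hill equation to give AC50.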

[13] = Cell Viability - LYMP2-017 (AID 972); note: series mostly up to about 92 µM; nearly all actives have a fitted effect of over 55% in size
In short: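 CellTiter-Glo luminescence (cellular ATP, 30 min RT) measured cytotoxicity after 24 hr compound treatment at 37 C. Cells were a human lymphoblastoid line, LYMP2-017, plated at 2500/well and incubated 5 hr first; concentration-response fitted with Hill equation for AC50.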

[14] = Cell Viability - LYMP2-019 (AID 973); note: nearly all actives have a fitted effect of over 55% in size
In short: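 AC50 values come from Hill-equation fits of luminescent intracellular ATP (CellTiter-Glo, 30 min, room temperature) following 24 h compound exposure at 37 C. Cells: LYMP2-019 lymphoblastoid line, 2500 per well, in complete culture medium.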

[15] = Cell Viability - LYMP2-021 (AID 974); note: nearly all actives have a fitted effect of over 55% in size
In short: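 AC50 values come from Hill-equation fits to CellTiter-Glo luminescence (ATP content), read after 24 hour compound exposure at 37 C of 2500 LYMP2-021 lymphoblastoid cells/well; tetraoctylammonium bromide as positive control.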

[16] = Cell Viability - LYMP2-023 (AID 975)
In short: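 Intracellular ATP, read by CellTiter-Glo luminescence, reports viability after 24 hr compound exposure at 37 C. 2500 lymphoblastoid cells/well (LYMP2-023) seeded 5 hr beforehand; Hill fits give AC50; positive control tetraoctylammonium bromide.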

[17] = Cell Viability - LYMP2-025 (AID 976); note: series mostly up to about 92 µM
In short: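 Cytotoxicity read as loss of intracellular ATP (luciferase luminescence) after 24 h compound treatment at 37 C. Uses LYMP2-025 lymphoblastoid cells in 1536-well format; Hill-equation modelling gives AC50; tetraoctylammonium bromide as positive control.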

[18] = Cell Viability - LYMP2-002 (AID 977); note: series mostly up to about 92 µM
In short: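 Human lymphoblastoid cells (2500/well) in complete medium were preincubated 5 hr at 37 C, then exposed to compounds for 24 hr at 37 C. Intracellular ATP was read by CellTiter-Glo luminescence; AC50 came from Hill-equation concentration-response fits.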

[19] = Cell Viability - LYMP2-006 (AID 978); note: series mostly up to about 92 µM; nearly all actives have a fitted effect of over 60% in size
In short: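 Human lymphoblastoid cells (LYMP2-006), 2500/well in complete medium, were treated with compound for 24 hr at 37 C. Cellular ATP was read by CellTiter-Glo luminescence after 30 min, and AC50 values came from Hill-equation fits of concentration-response data.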

[20] = Cell Viability - LYMP2-007 (AID 979)
In short: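 AC50 values come from Hill-equation fits of luminescent intracellular ATP (CellTiter-Glo, 30 min, room temperature) following 24 h compound exposure at 37 C. Cells: LYMP2-007 lymphoblastoid line, 2500 per well, in complete culture medium.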

Measured: outcome

COc1ccc(CCC(=O)c2c(O)cc(O[C@@H]3O[C@H](CO)[C@@H](O)[C@H](O)[C@H]3O[C@@H]3O[C@@H](C)[C@H](O)[C@@H](O)[C@H]3O)cc2O)cc1O
inactive: all assays above

C=C1C[C@]23C[C@@]1(O)CC[C@H]2[C@@]12C=C[C@H](O)[C@@](C)(C(=O)O1)[C@H]2[C@@H]3C(=O)O
not listed: [8] | [17]
inactive: all other assays above
